Drawing on PubChem BioAssay, this text covers growth inhibition, inhibition and outcome for 20 compounds.

The inhibition is the drop in the measured response relative to a control, in per cent.

The nature of assay [1]: antimalarial activity against Dd2 strain (AID 2302;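 active = growth inhibition above 50% at the single 2 µM test dose, taken to imply half-maximal potency below 2 µM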;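 note: 0% = DMSO untreated growth and 100% = chloroquine plus artemisinin killed control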). The conditions noted are these: P. falciparum Dd2 in RBCs, LDH growth readout, 72 h; at 2 µM; hits give high values.
Assay [2] can be described thus: HepG2 cytotoxicity, primary screen, cytotoxicity control for P. falciparum antimalarial project, cell-based, ATP luminescence (AID 2303;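 active = inhibition above 50%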;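 note: 0% = DMSO wells and 100% = digitonin-killed cells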). Particulars: HepG2 viability, 24-48 h, at 10 µM, hits give high values.
Assay [3] concerns the target L-lactate dehydrogenase (Plasmodium falciparum (isolate CDC / Honduras)) (UniProt Q27743). Nature of the assay: PfLDH activity inhibition – cell lysate, 3D7 strain, counter-screen for P. falciparum growth inhibition project (AID 2304).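 Note: 0% = vehicle and 100% = reference inhibitor.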 Particulars: P. falciparum 3D7 crude extract, LDH APAD/NBT absorbance; at 2 µM; hits give high values. In general terms: A counterscreen serves to expose hits that act by an unwanted route or on another target.

Assay [4] in a line: inhibition of 3D7 malaria parasite growth – strain 3D7 (AID 2306).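 Note: 0% = DMSO wells and 100% = chloroquine plus artemisinin control wells.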 Particulars: P. falciparum 3D7 erythrocytic growth, LDH absorbance, 72 h; at 2 µM; hits give high values.
Assay [5] deals with Calcium-dependent protein kinase 1 (Plasmodium falciparum (isolate 3D7)) (UniProt P62344). Briefly: PfCDPK1 kinase inhibitors, biochemical, TCAMS library (AID 1159585; cut-off not given, nearly all actives have IC50 up to about 0.98 µM;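 note: inhibitors leave more ATP so luminescence rises with inhibition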). The conditions noted are these: recombinant PfCDPK1, Kinase-Glo ATP depletion luminescence. A general note: Kinase-Glo measures the ATP left after a reaction by luminescence.
Assay [6] concerns the target Plasmodium falciparum protein kinase 6 (PK6, PF3D7_1337100) (UniProt Q8IDW1). Nature of the assay: PfPK6 kinase inhibitors, biochemical, TCAMS library (AID 1159586). Particulars: recombinant PfPK6, Kinase-Glo ATP depletion luminescence.
Assay [7] deals with Protein kinase 7 (PK7), Plasmodium falciparum 3D7 (PF3D7_0213400) (UniProt Q7YTF7). Briefly: inhibition of Plasmodium PK7 catalytic activity – biochemical, TCAMS antimalarial set, Kinase-Glo luminescence (AID 1159587). Particulars: recombinant PfPK7, Kinase-Glo ATP depletion luminescence.
The target in assay [8] is Calcium-dependent protein kinase 4 (Plasmodium falciparum (isolate 3D7)) (UniProt Q8IBS5). Briefly: PfCDPK4 kinase inhibitors, biochemical, TCAMS library (AID 1159588; cut-off not given, nearly all actives have IC50 up to about 0.91 µM). The conditions noted are these: recombinant PfCDPK4, Kinase-Glo ATP depletion luminescence.

Values without a mark were called inactive. For some of these results: Results with a measured potency or affinity are listed apart. The source made the active and inactive calls. Unless noted, the rule behind the calls is not given here.

Chain of L-lactate dehydrogenase (Plasmodium falciparum (isolate CDC / Honduras)) (Q27743 whole entry, looked up): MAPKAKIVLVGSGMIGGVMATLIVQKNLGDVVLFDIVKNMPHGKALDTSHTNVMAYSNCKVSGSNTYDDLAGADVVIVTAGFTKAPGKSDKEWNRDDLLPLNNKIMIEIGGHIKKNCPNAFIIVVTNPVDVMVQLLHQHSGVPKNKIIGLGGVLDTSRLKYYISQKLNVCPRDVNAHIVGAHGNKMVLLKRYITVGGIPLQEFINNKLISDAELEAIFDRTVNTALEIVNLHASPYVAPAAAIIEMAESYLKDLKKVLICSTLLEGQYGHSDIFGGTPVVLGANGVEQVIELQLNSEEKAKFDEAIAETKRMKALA
Chain of Calcium-dependent protein kinase 4 (Plasmodium falciparum (isolate 3D7)) (Q8IBS5 whole entry, looked up): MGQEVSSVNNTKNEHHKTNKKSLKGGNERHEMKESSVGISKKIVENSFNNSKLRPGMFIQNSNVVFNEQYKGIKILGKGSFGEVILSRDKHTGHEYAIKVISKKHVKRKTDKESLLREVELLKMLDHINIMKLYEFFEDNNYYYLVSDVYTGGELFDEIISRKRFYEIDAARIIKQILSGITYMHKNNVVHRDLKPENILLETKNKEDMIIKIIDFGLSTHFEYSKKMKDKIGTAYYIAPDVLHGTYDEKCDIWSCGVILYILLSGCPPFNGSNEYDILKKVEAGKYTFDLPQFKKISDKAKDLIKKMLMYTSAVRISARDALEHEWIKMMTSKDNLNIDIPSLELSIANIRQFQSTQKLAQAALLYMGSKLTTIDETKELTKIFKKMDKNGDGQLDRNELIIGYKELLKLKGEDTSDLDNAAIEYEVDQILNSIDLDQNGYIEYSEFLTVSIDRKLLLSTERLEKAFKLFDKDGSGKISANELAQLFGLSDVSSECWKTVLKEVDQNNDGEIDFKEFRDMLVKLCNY
Chain of Calcium-dependent protein kinase 1 (Plasmodium falciparum (isolate 3D7)) (P62344 whole entry, looked up): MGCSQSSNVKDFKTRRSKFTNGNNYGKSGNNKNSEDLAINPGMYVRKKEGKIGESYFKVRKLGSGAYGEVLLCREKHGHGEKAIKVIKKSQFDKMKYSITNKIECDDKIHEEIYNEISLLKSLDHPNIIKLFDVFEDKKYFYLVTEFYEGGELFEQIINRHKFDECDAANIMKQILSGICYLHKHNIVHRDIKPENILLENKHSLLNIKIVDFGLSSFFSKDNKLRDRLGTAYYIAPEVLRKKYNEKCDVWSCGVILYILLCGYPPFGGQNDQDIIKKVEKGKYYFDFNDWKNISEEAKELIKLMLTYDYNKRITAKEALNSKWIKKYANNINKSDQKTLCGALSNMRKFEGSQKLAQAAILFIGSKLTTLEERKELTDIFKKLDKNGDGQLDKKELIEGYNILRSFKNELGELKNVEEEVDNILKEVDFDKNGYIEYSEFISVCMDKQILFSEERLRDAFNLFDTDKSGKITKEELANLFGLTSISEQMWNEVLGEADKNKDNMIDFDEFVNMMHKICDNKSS
Chain of Plasmodium falciparum protein kinase 6 (PK6, PF3D7_1337100) (Q8IDW1 1-305): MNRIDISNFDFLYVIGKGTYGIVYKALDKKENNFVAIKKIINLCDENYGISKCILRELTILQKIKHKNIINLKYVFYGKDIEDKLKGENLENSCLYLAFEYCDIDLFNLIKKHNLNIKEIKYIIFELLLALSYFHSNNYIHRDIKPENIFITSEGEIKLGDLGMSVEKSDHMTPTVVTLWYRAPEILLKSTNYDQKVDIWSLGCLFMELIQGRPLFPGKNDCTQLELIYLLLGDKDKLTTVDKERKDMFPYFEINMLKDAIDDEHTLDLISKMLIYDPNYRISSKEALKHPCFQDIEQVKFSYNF
Chain of Protein kinase 7 (PK7), Plasmodium falciparum 3D7 (PF3D7_0213400) (Q7YTF7 1-343): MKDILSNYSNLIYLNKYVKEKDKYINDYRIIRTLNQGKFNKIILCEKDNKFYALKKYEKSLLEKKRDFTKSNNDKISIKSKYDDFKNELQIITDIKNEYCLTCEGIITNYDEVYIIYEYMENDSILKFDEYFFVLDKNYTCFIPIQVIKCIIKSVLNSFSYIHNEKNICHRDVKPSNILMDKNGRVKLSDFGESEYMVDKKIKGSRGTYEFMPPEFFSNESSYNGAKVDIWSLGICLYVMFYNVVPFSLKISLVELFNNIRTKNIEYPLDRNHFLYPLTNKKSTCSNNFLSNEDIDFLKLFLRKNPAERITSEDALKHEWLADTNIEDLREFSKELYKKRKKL

For the compound `CN1CCN(CCCN(Cc2csc(-c3ccc(CNCc4ccccc4)cc3)n2)C(=O)Nc2cc(Cl)cc(Cl)c2)CC1`, the figures for the growth inhibition in assay [1] and in assay [4] were 45% and 103% (active), respectively. The inhibition in assay [2] is 34%; in assay [3], -2%. Further, the result in assay [5], in assay [6], in assay [7] and in assay [8] was inactive.

For the compound `COc1ccc2c(NN=Cc3cccnc3)ccnc2c1`, the growth inhibition in assay [1] was 26%; in assay [4], 97% (active). In addition, the inhibition is 3% in assay [2] and -4% in assay [3]. The outcome in assay [5], in assay [6], in assay [7] and in assay [8] was inactive.

Consider `CCCCNCc1ccc(-c2nc(CN(CCCN3CCN(C)CC3)C(=O)Nc3cccc(Cl)c3)cs2)cc1`, for which the results for the growth inhibition in assay [1] and in assay [4] were 73% (active) and 99% (active), respectively. The figures for the inhibition in assay [2] and in assay [3] were 35% and 4%, respectively. The outcome in assay [5], in assay [6], in assay [7] and in assay [8] was inactive.

With `NCc1ccc(-c2cccc(CNC3CCN(Cc4ccccc4)CC3)c2)cc1`, the values for the growth inhibition in assay [1] and in assay [4] were 50% (active) and 100% (active), respectively. Besides, the inhibition was 24% in assay [2] and -7% in assay [3]. The outcome in assay [5], in assay [6], in assay [7] and in assay [8] was inactive.

In the case of `C[C@@H]([C@@H](CCCCc1ccccc1)C(=O)N[C@H](C(=O)Nc1cccnc1)C(C)(C)C)N(O)C=O`, the growth inhibition in assay [1] and in assay [4] was 98% (active) throughout. Besides, the inhibition in assay [2] and in assay [3] was 0% in each case. Moreover, the result in assay [5], in assay [6], in assay [7] and in assay [8] was inactive.

As to `COc1cccc(-c2ccc(NC(=O)C3CCCN(Cc4cccc(OC)c4O)C3)cc2)c1` (stereo not given), the growth inhibition is 78% (active) in assay [1] and 98% (active) in assay [4]. Besides, the inhibition in assay [2] is 13%; in assay [3], 1%. The outcome in assay [5], in assay [6], in assay [7] and in assay [8] was inactive.

`CCCOc1ccccc1-c1nc2[nH]c3c(c2c(=O)[nH]1)CCN(C)C3`: the growth inhibition is 70% (active) in assay [1] and 87% (active) in assay [4]. Moreover, the figures for the inhibition in assay [2] and in assay [3] were 8% and -6%, respectively. Further, the result in assay [5], in assay [6], in assay [7] and in assay [8] was inactive.

Take `CN1CCN(c2cc(NC(=O)Nc3cccc(Cl)c3Cl)ccc2Cl)CC1`: the growth inhibition in assay [1] was 21%; in assay [4], 102% (active). The inhibition in assay [2] and in assay [3] was 2% throughout. For the same compound, the result in assay [5], in assay [6], in assay [7] and in assay [8] was inactive.

As to `CN1CCN(C(=O)CN2CCC3(CCC2=O)NC(=O)c2ccccc2O3)CC1` (stereo not given), the results for the growth inhibition in assay [1] and in assay [4] were 98% (active) and 99% (active), respectively. The inhibition in assay [2] is -7%; in assay [3] it was 2%. For the same compound, the result in assay [5], in assay [6], in assay [7] and in assay [8] was inactive.

Regarding `COc1ccc(CN(C)CCCc2ccc(NC(=O)c3cccc4c(=O)c5cccc(F)c5[nH]c34)cc2)cc1OC`, the growth inhibition in assay [1] is 94% (active); in assay [4] it was 100% (active). For the same compound, the inhibition is 100% (active) in assay [2] and 0% in assay [3]. The outcome in assay [5], in assay [6], in assay [7] and in assay [8] was inactive.

In the case of `N=C1c2ccccc2CN1CC(=O)c1ccc(Cl)c(Cl)c1`, the growth inhibition is 16% in assay [1] and 98% (active) in assay [4]. In addition, the inhibition in assay [2] was 1%; in assay [3], 0%. Moreover, the outcome in assay [5], in assay [6], in assay [7] and in assay [8] was inactive.

For the compound `O=c1sn(-c2csc3ccccc23)c2ccccc12`, the growth inhibition was 54% (active) in assay [1] and 94% (active) in assay [4]. The inhibition is 14% in assay [2] and -6% in assay [3]. For the same compound, the outcome in assay [5], in assay [6], in assay [7] and in assay [8] was inactive.

For `CC1(C)CN(CCC2CCC(NC(=O)/C=C/c3ccc(F)cc3F)CC2)Cc2ccc(C#N)cc21` (stereo not given), the growth inhibition in assay [1] was 77% (active); in assay [4], 88% (active). The values for the inhibition in assay [2] and in assay [3] were 39% and -6%, respectively. The result in assay [5], in assay [6], in assay [7] and in assay [8] was inactive.

Consider `COc1cc(NC(=O)c2ccc(-c3ccccc3)cc2)ccc1OCCCN1CCC(c2ccccc2)CC1`, for which the growth inhibition in assay [1] was 30%; in assay [4] it was 103% (active). Besides, the inhibition was 46% in assay [2] and 2% in assay [3]. For the same compound, the outcome in assay [5], in assay [6], in assay [7] and in assay [8] was inactive.

As for `NC(N)=NN=Cc1ccc2c(c1)Cc1ccccc1-2`, the results for the growth inhibition in assay [1] and in assay [4] were 81% (active) and 100% (active), respectively. In addition, the values for the inhibition in assay [2] and in assay [3] were 72% (active) and -2%, respectively. Besides, the result in assay [5], in assay [6], in assay [7] and in assay [8] was inactive.

As to `COC[C@H]1CCCN1Cc1ccc(-c2ccc(-c3nc4ccccc4[nH]3)s2)cc1`, the figures for the growth inhibition in assay [1] and in assay [4] were 58% (active) and 95% (active), respectively. Further, the results for the inhibition in assay [2] and in assay [3] were 18% and -2%, respectively. In addition, the outcome in assay [5], in assay [6], in assay [7] and in assay [8] was inactive.

Take `Cc1c(CNCCCNc2nc3ccncc3[nH]2)sc(Br)c1Br`: the growth inhibition is 1% in assay [1] and 87% (active) in assay [4]. The inhibition in assay [2] was -10%; in assay [3] it was 3%. The result in assay [5], in assay [6], in assay [7] and in assay [8] was inactive.

In the case of `CCc1cn2c3c(cc(C(=O)N[C@@H](Cc4ccccc4)[C@H](O)CNC4CCOCC4)cc13)N(C(C)C)S(=O)(=O)CC2`, the results for the growth inhibition in assay [1] and in assay [4] were 99% (active) and 98% (active), respectively. Also, the inhibition in assay [2] was 0%; in assay [3], -2%. For the same compound, the outcome in assay [5], in assay [6], in assay [7] and in assay [8] was inactive.

As to `CN1CCN(c2ccc3nccc(CCN4CCC(NCc5ccc6c(n5)NC(=O)CO6)CC4)c3n2)CC1`, the growth inhibition in assay [1] was 3%; in assay [4], 97% (active). For the same compound, the inhibition in assay [2] was 9%; in assay [3] it was -1%. Moreover, the result in assay [5], in assay [6], in assay [7] and in assay [8] was inactive.

Turning to `COc1ccc2nccc(N3CCC(SCCNCc4ccc5c(n4)NC(=O)CO5)C3)c2n1` (stereo not given), the growth inhibition in assay [1] is 9%; in assay [4], 101% (active). For the same compound, the inhibition in assay [2] was 30%; in assay [3] it was -2%. Moreover, the outcome in assay [5], in assay [6], in assay [7] and in assay [8] was inactive.
